In PubChem BioAssay AID1159580 (chemical genetic matrix, 2015):
The campaign covered roughly 5,500 compounds. About 2,000 (36%) were called active. Inconclusive results (about 18%) are left out. Cut-off read from the data, not from the text of the source: active = normalized growth mostly below about 0.91 (no sharp cut-off); inconclusive = no clear call, values can overlap the other calls; inactive = mostly above about 0.92. The list shows a part of the results.

Experiment: chemical genetic growth profiling, strain panel (AID 1159580);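 note: tested at 20 µM; growth read once vehicle control cultures reached saturation at 30 °C; 1 = growth at the plate median or of vehicle wells; lower values mean less growth of the strain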
Settings: growth OD
[1] = S. cerevisiae deletion strains, locus YAL013W, strain DEP1, stronger effect = lower value
[2] = S. cerevisiae deletion strains, locus YDR150W, strain NUM1, stronger effect = lower value
[3] = S. cerevisiae deletion strains, locus YGR078C, strain PAC10, stronger effect = lower value
[4] = S. cerevisiae deletion strains, locus YJR075W, strain HOC1, stronger effect = lower value
[5] = S. cerevisiae deletion strains, locus YMR263W, strain SAP30, stronger effect = lower value
[6] = S. cerevisiae deletion strains, locus YMR307W, strain GAS1, stronger effect = lower value
[7] = S. cerevisiae deletion strains, locus YNL322C, strain KRE1, stronger effect = lower value
[8] = S. cerevisiae deletion strains, locus YPL055C, strain LGE1, stronger effect = lower value
[9] = S. cerevisiae deletion strains, locus YPL241C, strain CIN2, stronger effect = lower value
[10] = S. cerevisiae deletion strains, locus YAL040C, strain CLN3, stronger effect = lower value
[11] = S. cerevisiae deletion strains, locus YCL061C, strain MRC1 (second series), stronger effect = lower value
[12] = S. cerevisiae deletion strains, locus YDR363W, strain ESC2, stronger effect = lower value
[13] = S. cerevisiae deletion strains, locus YER002W, strain NOP16, stronger effect = lower value
[14] = S. cerevisiae deletion strains, locus YNL175C, strain NOP13, stronger effect = lower value
[15] = S. cerevisiae deletion strains, locus YNL197C, strain WHI3, stronger effect = lower value
[16] = S. cerevisiae deletion strains, locus YNL224C, strain SQS1, stronger effect = lower value
[17] = S. cerevisiae deletion strains, locus YOR083W, strain WHI5 (second series), stronger effect = lower value

Measured: normalized growth

CC(OCc1ccccc1)C(NC(=O)OC(C)(C)C)C(N)=O (stereo not drawn)
inactive: [1] 0.998 | S. cerevisiae deletion strains, locus YBR229C, strain ROT2, stronger effect = lower value 0.994 | S. cerevisiae deletion strains, locus YCL061C, strain MRC1, stronger effect = lower value 0.993 | S. cerevisiae deletion strains, locus YDL101C, strain DUN1, stronger effect = lower value 0.993 | S. cerevisiae deletion strains, locus YDL134C, strain PPH21, stronger effect = lower value 0.994 | [2] 0.985 | S. cerevisiae deletion strains, locus YEL061C, strain CIN8, stronger effect = lower value 0.988 | [3] 0.997 | S. cerevisiae deletion strains, locus YHR030C, strain SLT2, stronger effect = lower value 0.903 | S. cerevisiae deletion strains, locus YHR087W, strain rtc3, stronger effect = lower value 0.988 | S. cerevisiae deletion strains, locus YJL187C, strain SWE1, stronger effect = lower value 1 | S. cerevisiae deletion strains, locus YJR043C, strain POL32, stronger effect = lower value 0.974 | [4] 1.02 | S. cerevisiae deletion strains, locus YLR039C, strain RIC1, stronger effect = lower value 0.977 | S. cerevisiae deletion strains, locus YLR058C, strain SHM2 (second series), stronger effect = lower value 1 | S. cerevisiae deletion strains, locus YLR085C, strain ARP6, stronger effect = lower value 1.02 | S. cerevisiae deletion strains, locus YLR262C, strain YPT6, stronger effect = lower value 0.864 | S. cerevisiae deletion strains, locus YML094W, strain GIM5, stronger effect = lower value 1.04 | S. cerevisiae deletion strains, locus YMR219W, strain ESC1, stronger effect = lower value 0.991 | [5] 0.976 | [6] 1.07 | S. cerevisiae deletion strains, locus YNL153C, strain GIM3, stronger effect = lower value 0.998 | S. cerevisiae deletion strains, locus YNL298W, strain CLA4 (second series), stronger effect = lower value 0.974 | [7] 0.985 | S. cerevisiae deletion strains, locus YNR030W, strain Alg12, stronger effect = lower value 0.961 | [8] 1.02 | [9] 1 | S. cerevisiae deletion strains, locus YPR135W, strain CTF4, stronger effect = lower value 0.9 | S. cerevisiae strains, strain wild type, stronger effect = lower value 0.971

COc1cc(-c2ccc(=O)[nH]n2)ccc1OC(F)F
inactive: [10] 0.975 | [11] 1.01 | [12] 0.997 | [13] 1 | [3] 1.01 | [4] 1 | [6] 0.995 | S. cerevisiae deletion strains, locus YNL128W, strain TEP1, stronger effect = lower value 1.01 | [14] 1.03 | [15] 0.994 | [16] 1.01 | [7] 0.997 | [17] 1.02 | [8] 1.02 | [9] 1

Cn1ccnc1
inactive: [1] 1.01 | [10] 1.01 | [11] 1 | [2] 1 | [12] 1.01 | [13] 1 | [3] 1.01 | [5] 1.01 | [6] 1 | [14] 1 | [15] 1 | [16] 1.01 | [17] 1.02 | [8] 1
